We go through ten compounds from PubChem BioAssay (NCATS).

The target of experiment [1] is Cytochrome P450 3A4 (Homo sapiens) (UniProt P08684). The experiment can be described thus: qHTS Assay for Inhibitors and Substrates of Cytochrome P450 3A4 (AID 884). Note: potency is the fitted concentration of half-maximal effect; nearly all actives have a fitted effect of over 50% in size. A digest of the protocol: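 Luminescent readout of luciferin produced by CYP3A4 (20 nM) dealkylation of Luciferin-PPXE, 25 uM (its KM). NADPH-driven reaction ran 60 min at RT after 10 min compound preincubation; data scaled to 57 uM ketoconazole as 100% inhibition.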
Sequence of Cytochrome P450 3A4 (Homo sapiens) (P08684 whole entry, looked up): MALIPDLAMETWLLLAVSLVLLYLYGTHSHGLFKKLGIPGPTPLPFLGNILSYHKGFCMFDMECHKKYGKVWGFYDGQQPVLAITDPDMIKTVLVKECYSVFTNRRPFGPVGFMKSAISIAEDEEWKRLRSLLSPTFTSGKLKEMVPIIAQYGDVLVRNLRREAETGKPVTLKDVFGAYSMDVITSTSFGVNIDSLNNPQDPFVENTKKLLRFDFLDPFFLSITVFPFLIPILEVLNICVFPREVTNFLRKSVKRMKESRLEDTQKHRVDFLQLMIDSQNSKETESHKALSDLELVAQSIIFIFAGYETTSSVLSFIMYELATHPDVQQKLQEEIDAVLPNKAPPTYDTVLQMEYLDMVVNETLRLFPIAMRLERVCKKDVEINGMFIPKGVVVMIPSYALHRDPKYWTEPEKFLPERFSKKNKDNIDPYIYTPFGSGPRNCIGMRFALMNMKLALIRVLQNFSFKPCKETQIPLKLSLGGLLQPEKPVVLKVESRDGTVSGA

Experiment [2] shares this target. The experiment in a line: qHTS Assay for Activators of Cytochrome P450 3A4 (AID 885). Note: nearly all actives have a fitted effect of over 65% in size. A digest of the protocol:
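Human CYP3A4 dealkylates Luciferin-PPXE to luciferin, which luciferase detection converts to light. Substrate was at its KM (25uM), buffer 200mM KPO4, reaction 60 min at RT.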
In general terms: qHTS replaces the single test concentration by a dilution series.

Experiment [3] is described as follows: Confirmation and Secondary Assay for Modulators of Hemoglobin Beta Chain Splicing at IVS2 654 locus (AID 910).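 Note: HeLa cells stably carrying EGFP split by mutant beta-globin IVS2-654 intron; % of control where 0% means no effect.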 The essentials: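 HeLa cells stably expressing EGFP interrupted by β-globin IVS2-654 intron, seeded overnight in Opti-MEM/2% FCS, then treated 2 days at 37 °C. Restored splicing read as total peak GFP intensity per well by laser scanning cytometry (488 nm excitation, 500–520 nm emission); 500 nM antisense PNA as control.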

Experiment [4] in a line: Confirmation and Secondary Assay for Modulators of Hemoglobin Beta Chain Splicing at IVS2 705 locus (AID 930).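 Note: HeLa cells stably expressing the EGFP-705 splicing reporter; series mostly up to about 46 µM; % of control where 0% means no effect.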 A digest of the protocol:
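Restored EGFP fluorescence after 2-day compound exposure reports splicing correction in IVS2-705 EGFP reporter HeLa cells; positive control was 500 nM splice-blocking PNA oligo. Signal measured as well total peak GFP intensity (488 nm excitation).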

Experiment [5] concerns the target Ubiquitin carboxyl-terminal hydrolase 1 (Homo sapiens) (UniProt O94782). The experiment can be described thus: Inhibitors of USP1/UAF1: Pilot qHTS (AID 504865).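 Note: rhodamine fluorescence freed from ubiquitin-rhodamine substrate followed over time; top concentration of the series differs between compounds; % is set by controls: 0 for no effect and ±100 for the full control effect; nearly all actives have a fitted effect of over 35% in size.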 The essentials: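 Deubiquitinase activity followed as kinetic rhodamine fluorescence release from 150 nM Ub-Rho. 1 nM USP1/UAF1 with compound, after 15 min room-temperature preincubation, in HEPES pH 7.8 buffer containing TCEP, EDTA, BSA and Tween-20.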

Experiment [6] concerns the target Rap guanine nucleotide exchange factor 3 (Homo sapiens) (UniProt O95398). The experiment can be described thus: Confirmatory qHTS for agonist of cAMP-regulated guanine nucleotide exchange factor 3 (EPAC1) (AID 1645881).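 Note: EPAC1 catalysed release of BODIPY-GDP from Rap1B seen as fluorescence loss; 100% = effect of cAMP agonist control; nearly all actives have a fitted effect of over 75% in size.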
Experiment [7] concerns the target Rap guanine nucleotide exchange factor 4 (Homo sapiens) (UniProt Q8WZA2). The experiment in a line: Confirmatory qHTS for agonist of cAMP-regulated guanine nucleotide exchange factor 4 (EPAC2) (AID 1645884).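 Note: nucleotide exchange releases bodipy-GDP from Rap1 and this lowers its fluorescence; % is set by controls: 0 for no effect and ±100 for the full control effect; nearly all actives have a fitted effect of over 65% in size.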
Experiment [8] shares this target. The experiment can be described thus: Confirmatory qHTS for antagonist of cAMP-regulated guanine nucleotide exchange factor 4 (EPAC2) (AID 1645885). For activity change, negative = inhibition: % is set by controls: 0 for no effect and ±100 for the full control effect. Note: nearly all actives have a fitted effect of over 25% in size. Note: potency is the fitted concentration of half-maximal effect.
The target of experiment [9] is Rap guanine nucleotide exchange factor 3 (Homo sapiens) (UniProt O95398). The experiment in a line: Counterscreen qHTS for antagonist of cAMP-regulated guanine nucleotide exchange factor 3 (EPAC1) (AID 1645888).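 Note: fluorescence loss as bound BODIPY-GDP is released from Rap1B; % of control where 0% means no effect.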 A digest of the protocol:
(§1)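 Rap1B–BODIPY-GDP (250 nM) with 50 uM GDP; compounds pin-transferred to 9.74 nM–152 uM final (activator) or from 7.32 nM upwards (inhibitor). Fluorescence Ex/Em 480/540 nm read at 5 and 30 min, then after adding cAMP or buffer, at room temperature.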

Experiment [10] has the same target. The experiment can be described thus: Counterscreen qHTS for agonist of cAMP-regulated guanine nucleotide exchange factor 3 (EPAC1) (AID 1645889). Note: % of control where 0% means no effect; nearly all actives have a fitted effect of over 40% in size. The essentials:
as §1
(A counterscreen serves to expose hits that act by an unwanted route or on another target.)

In experiment [11] the target is Glutathione peroxidase 1 (Homo sapiens) (UniProt P07203). The experiment in a line: Primary qHTS Assay for Inhibitors of Recombinant Selenoprotein Glutathione Peroxidase 1 (GPX1) (AID 1845191). Note: nearly all actives have a fitted effect of over 65% in size. The essentials:
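GR-coupled readout: NADPH consumption tracked by fluorescence, ex 340/em 450 nm, at t=0 and after 15 min at RT. Final mix 10 nM GPX1, 1 mM GSH, 0.5 mM CHP, 0.5 mM NADPH, 100 nM GR, 0.01% BSA, following 30 min enzyme–compound preincubation.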

Experiment [12] has as its target Phospholipid hydroperoxide glutathione peroxidase GPX4 (Homo sapiens) (UniProt P36969). The experiment in a line: Primary qHTS Assay for Inhibitors of Recombinant Selenoprotein Glutathione Peroxidase 4 (GPX4) (AID 1845192). Note: series mostly up to about 50 µM; % is set by controls: 0 for no effect and ±100 for the full control effect; nearly all actives have a fitted effect of over 65% in size. The essentials:
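Steps: GPX4 plus compound, 30 min RT; add GR/GSH/NADPH master mix; start with cumene hydroperoxide; read 340/450 nm fluorescence at 0 and 15 min. Finals were 200 nM GPX4, 1 mM GSH, 0.5 mM CHP, 0.5 mM NADPH, 100 nM GR.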

Experiment [13] is described as follows: qHTS drug screen for cell cycle checkpoint inhibitors in PARPi-resistant BRCA-mutant ovarian cancer cell lines. (AID 1963452; calls by dose curve). The following applies: PEO1/OlaR viability, CellTiter-Glo luminescence, 96 h, stronger effect = lower value. The essentials: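 PEO1, PEO4 and PEO1/OlaR ovarian cancer cells, 600 per well, exposed 96 h at 37C to a dilution series. Viability read by CellTiter-Glo luminescence, normalized to DMSO and empty wells; activity summarized as Z-AUC.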

The mark [14] stands for this setting: measured here: PEO1 parental Z-AUC.

Inconclusive results are not listed. Activity calls are given as the source filed them. Unless noted, calls come from the whole dose curve; as a rule, active = well fitted curve in the direction sought with a large enough effect; inconclusive = small, poorly fitted or top-dose-only effect, or another doubt; inactive = no such curve, though single readings can be large; an effect the other way counts as inactive or inconclusive.

Sequence of Ubiquitin carboxyl-terminal hydrolase 1 (Homo sapiens) (O94782 whole entry, looked up): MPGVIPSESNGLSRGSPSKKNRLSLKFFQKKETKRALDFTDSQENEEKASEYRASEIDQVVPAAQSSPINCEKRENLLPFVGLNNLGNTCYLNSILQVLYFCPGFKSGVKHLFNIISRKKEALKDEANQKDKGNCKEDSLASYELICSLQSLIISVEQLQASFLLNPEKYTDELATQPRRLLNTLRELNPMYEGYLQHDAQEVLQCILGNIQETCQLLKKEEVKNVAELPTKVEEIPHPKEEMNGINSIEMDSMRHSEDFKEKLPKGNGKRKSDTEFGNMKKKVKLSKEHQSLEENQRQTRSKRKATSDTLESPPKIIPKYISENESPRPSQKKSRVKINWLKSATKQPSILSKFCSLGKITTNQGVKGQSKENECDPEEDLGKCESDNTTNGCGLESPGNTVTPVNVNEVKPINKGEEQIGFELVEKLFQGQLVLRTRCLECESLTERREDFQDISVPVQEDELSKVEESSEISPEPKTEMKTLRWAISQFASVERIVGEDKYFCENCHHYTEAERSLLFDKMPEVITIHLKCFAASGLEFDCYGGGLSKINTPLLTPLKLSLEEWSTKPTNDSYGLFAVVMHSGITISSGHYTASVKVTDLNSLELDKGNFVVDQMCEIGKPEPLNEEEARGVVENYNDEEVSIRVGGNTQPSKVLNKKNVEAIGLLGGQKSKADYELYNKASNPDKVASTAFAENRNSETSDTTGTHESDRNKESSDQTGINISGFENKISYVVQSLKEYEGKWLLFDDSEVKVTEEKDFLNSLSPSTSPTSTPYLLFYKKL
Sequence of Rap guanine nucleotide exchange factor 3 (Homo sapiens) (O95398 whole entry, looked up): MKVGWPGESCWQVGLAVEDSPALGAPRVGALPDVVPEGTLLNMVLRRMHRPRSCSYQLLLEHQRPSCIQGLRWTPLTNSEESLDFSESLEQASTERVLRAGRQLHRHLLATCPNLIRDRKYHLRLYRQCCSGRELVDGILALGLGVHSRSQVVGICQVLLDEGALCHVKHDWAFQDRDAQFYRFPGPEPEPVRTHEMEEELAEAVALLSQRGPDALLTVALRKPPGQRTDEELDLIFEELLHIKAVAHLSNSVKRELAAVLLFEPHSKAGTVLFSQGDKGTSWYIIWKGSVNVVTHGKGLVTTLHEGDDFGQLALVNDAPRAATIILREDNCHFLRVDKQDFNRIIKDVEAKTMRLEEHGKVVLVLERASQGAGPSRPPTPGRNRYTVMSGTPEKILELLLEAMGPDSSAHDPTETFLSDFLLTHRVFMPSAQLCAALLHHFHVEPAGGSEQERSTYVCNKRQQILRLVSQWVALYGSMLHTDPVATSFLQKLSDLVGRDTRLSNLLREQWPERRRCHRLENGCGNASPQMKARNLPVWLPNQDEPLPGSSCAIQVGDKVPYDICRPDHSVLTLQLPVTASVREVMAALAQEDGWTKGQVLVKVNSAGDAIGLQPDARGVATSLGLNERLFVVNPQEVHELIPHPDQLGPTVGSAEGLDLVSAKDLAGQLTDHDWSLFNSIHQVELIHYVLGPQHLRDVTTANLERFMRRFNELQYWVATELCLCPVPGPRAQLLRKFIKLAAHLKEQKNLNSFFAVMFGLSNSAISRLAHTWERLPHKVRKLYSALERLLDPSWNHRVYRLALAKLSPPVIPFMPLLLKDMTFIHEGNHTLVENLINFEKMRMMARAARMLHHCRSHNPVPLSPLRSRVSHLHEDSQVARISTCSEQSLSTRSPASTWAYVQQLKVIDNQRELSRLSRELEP
Sequence of Rap guanine nucleotide exchange factor 4 (Homo sapiens) (Q8WZA2 whole entry, looked up): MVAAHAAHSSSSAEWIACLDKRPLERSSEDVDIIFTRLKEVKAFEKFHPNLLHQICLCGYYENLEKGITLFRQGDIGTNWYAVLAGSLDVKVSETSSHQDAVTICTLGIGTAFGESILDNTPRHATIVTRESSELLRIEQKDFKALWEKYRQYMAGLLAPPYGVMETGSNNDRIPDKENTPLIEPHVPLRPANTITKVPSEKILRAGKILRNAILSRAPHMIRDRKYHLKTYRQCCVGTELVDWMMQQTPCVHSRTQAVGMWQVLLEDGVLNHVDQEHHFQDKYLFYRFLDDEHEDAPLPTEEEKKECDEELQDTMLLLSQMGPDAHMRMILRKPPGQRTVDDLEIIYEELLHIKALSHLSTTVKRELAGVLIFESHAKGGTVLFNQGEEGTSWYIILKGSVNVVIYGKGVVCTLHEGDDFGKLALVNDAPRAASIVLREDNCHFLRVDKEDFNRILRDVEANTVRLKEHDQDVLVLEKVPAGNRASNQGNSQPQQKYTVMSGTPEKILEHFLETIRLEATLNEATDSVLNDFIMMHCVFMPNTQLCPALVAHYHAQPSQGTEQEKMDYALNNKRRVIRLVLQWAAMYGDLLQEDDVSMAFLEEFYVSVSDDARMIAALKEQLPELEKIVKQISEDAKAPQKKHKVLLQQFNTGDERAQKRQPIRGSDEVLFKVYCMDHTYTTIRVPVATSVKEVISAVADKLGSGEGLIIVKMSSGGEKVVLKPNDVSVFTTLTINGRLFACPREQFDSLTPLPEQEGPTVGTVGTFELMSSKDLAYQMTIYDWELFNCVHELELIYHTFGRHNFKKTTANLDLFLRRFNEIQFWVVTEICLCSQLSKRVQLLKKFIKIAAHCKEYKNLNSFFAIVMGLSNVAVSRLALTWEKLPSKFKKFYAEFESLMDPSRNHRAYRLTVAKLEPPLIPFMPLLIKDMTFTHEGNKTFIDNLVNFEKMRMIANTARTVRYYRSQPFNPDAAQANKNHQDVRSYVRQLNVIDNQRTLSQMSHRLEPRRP
Sequence of Glutathione peroxidase 1 (Homo sapiens) (P07203 whole entry, looked up): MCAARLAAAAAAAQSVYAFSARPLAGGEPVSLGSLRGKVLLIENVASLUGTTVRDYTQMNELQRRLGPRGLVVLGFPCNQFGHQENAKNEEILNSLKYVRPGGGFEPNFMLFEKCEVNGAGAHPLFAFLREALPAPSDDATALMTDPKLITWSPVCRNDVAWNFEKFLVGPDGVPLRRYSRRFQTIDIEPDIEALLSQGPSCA
Sequence of Phospholipid hydroperoxide glutathione peroxidase GPX4 (Homo sapiens) (P36969 whole entry, looked up): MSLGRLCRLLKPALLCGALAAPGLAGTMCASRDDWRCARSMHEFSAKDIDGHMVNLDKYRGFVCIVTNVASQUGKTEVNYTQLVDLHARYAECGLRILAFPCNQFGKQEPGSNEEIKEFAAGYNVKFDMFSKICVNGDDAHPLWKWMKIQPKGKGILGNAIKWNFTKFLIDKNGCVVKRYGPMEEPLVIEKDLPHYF

With `O=c1cc(-c2ccc(O)cc2)oc2ccc(O)cc12`, the Potency in experiment [1] was 3.16 µM (active). Moreover, the Potency entry in experiment [2], in experiment [3], in experiment [4] and in experiment [5] was “inactive” in each case.
Turning to `Cc1sc2ncnc(N3CCCC(C)C3)c2c1C` (configuration not stated), the Potency entry in experiment [6], in [7], in experiment [8], in experiment [9] and in experiment [10] was “inactive” each time.
On to `CCOc1cccc(CC(=O)NCc2ccc3c(c2)CCN3C(C)=O)c1OCC`, for which the Potency result in experiment [6], in experiment [7], in experiment [8], in [9] and in [10] was “inactive” in each case.
For `CCN1C(=O)N2Cc3cc(OC)cc(OC)c3[C@@H](C)C=C2C12CCN(Cc1cc(C)cc(C)c1)CC2`, the Potency result in [11] and in experiment [12] was “inactive” each time. Moreover, the Z-AUC in [13] is -1 (inactive); in experiment [13] (setting [14]) it was -1.06; in experiment [13] (measured here: PEO4 Z-AUC) it was -1.16.
For `O=S(=O)(Nc1nccs1)c1ccc(NCc2cc(Br)cc(Br)c2O)cc1`, the Potency entry in experiment [6] is “inactive”. In addition, the activation in experiment [7] was -0.584% [at 17.1 µM, percent relative to cAMP agonist control] (inactive); in [10], 31.2% [at 30.8 µM] (inactive). Further, in [8], the Potency was 1.51 µM (active). The activity change, negative = inhibition in experiment [9] was 9.07% [at 30.8 µM] (inactive).
As to `O=C(Nc1ccc(F)cc1F)C1CCN(c2ncccn2)CC1`, the Potency result in experiment [6], in experiment [7], in experiment [8], in experiment [9] and in [10] was “inactive” each time.
Take `CCOC(=O)N1CCN(C(=O)CSc2nnc(Cc3ccccc3)o2)CC1`: the Potency result in [6], in experiment [7], in experiment [8] and in experiment [9] was “inactive” throughout.
For `COC(=O)C1C(O)CC[C@@H]2CN3CCc4c([nH]c5ccccc45)C3C[C@@H]12` (some centres not stated), the Potency result in experiment [3], in experiment [4] and in experiment [5] was “inactive” each time.
As for `CC1(C)CC[C@]2(C(=O)n3ccnc3)CC[C@]3(C)[C@H](C(=O)C=C4[C@@]5(C)C=C(C#N)C(=O)C(C)(C)[C@@H]5CC[C@]43C)[C@@H]2C1`, the Potency result in experiment [6] and in experiment [8] was “inactive” in each case. Further, the activation in [7] is -11.4% [at 17.1 µM, percent relative to cAMP agonist control] (inactive); in experiment [10], 18.4% [at 30.8 µM] (inactive). Moreover, the activity change, negative = inhibition in experiment [9] was -3.92% [at 30.8 µM] (inactive).
As for `Cc1c(CN2CCC(Nc3ncnc4sc(CC(F)(F)F)cc34)CC2)ccc2c1cc(C#N)n2Cc1cn[nH]c1`, the Potency result in experiment [11] and in experiment [12] was “inactive” in each case. The Z-AUC in experiment [13] is -0.417 (inactive); in experiment [13] (setting [14]), -0.643; in [13] (measured here: PEO4 Z-AUC) it was -0.075.
